GLP-1R inv ag: acts as inverse agonist at human GLP-1 receptor; P43220; HEK293 GLP-1R CRE-luciferase, luminescence, 24 h; GLP-1R form is constitutively active; Potency, µM (top dose mostly 38.3 µM), actives largely listed as inhibitors; hit rate 1.6% among 410,000; note: nearly all actives have a fitted effect of over 55% in size
Target sequence (P43220 whole entry, looked up): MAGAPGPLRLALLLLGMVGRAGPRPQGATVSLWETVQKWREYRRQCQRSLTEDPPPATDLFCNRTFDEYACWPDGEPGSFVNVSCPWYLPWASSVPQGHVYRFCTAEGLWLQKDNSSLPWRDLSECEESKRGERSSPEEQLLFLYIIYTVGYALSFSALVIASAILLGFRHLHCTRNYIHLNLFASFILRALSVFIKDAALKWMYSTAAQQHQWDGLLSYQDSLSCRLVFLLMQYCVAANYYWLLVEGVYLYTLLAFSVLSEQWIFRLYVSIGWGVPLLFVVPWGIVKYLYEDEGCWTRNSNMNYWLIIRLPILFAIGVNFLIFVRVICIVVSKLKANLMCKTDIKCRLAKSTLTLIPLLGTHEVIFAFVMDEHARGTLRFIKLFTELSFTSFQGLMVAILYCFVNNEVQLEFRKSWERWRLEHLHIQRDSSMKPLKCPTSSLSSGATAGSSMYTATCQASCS
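Readout was luciferase luminescence, measured 12 min after detection reagent at room temperature. Beforehand, GLP-1R reporter HEK293 cells had sat 12 h, then received compounds for 24 hr at 37 deg C.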
GLP1R ag: agonists of human GLP-1 receptor | P43220 | HEK293 GLP-1R CRE-luciferase, luminescence, 4-6 h; cells express a hypersensitive GLP-1R form | Potency, µM (series often up to 45.6 µM), hits mostly activators | hit rate 0.007% among 380,000
LDHA inh: LDHA (human) enzyme inhibition; purified LDHA, NADH/diaphorase-resazurin fluorescence; active compounds read low; activity change, % (values are at about 110 or 230 µM); hit rate 0.15% among 480,000; P00338; in the data active = activity change below about -30%; inconclusive = mostly about -25% to -30%
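Enzyme activity of human lactate dehydrogenase 5 (2 nM; 0.06 mM NADH, 0.2 mM pyruvate, 5 min, RT) is measured via a resazurin/diaphorase fluorescence readout of residual NADH.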
p53 reactivation: restores transcriptional activity of mutant p53 | H1299 p53-A138V BP100-luciferase reporter, luminescence, 24 h | Potency, µM (doses to about 92.2 µM), actives largely listed as activators | hit rate 0.063% among 320,000; note: nearly all actives have a fitted effect of over 45% in size
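H1299 (p53-null), stable ts p53-A138V + BP100-Luc; 1000 cells/well, Opti-MEM/10% FBS; cpd 4 pt, 1:5; 24 h, 37 deg C, 5% CO2; detection reagent 10 min RT; luminescence.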
GLP1R cytotox: cytotoxicity in counter-screen for GLP-1R inverse agonists. HEK293 cAMP-luciferase reporter cells, luminescence, 24 h. Potency, µM (top dose mostly 38.3 µM), most hits filed as inhibitors. hit rate 0.13% among 410,000. AID 624418;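 note: loss of luciferase light is scored as toxicity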
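Quantitative HTS format, 1536 wells, 200 cells/uL seeded. Compounds: 23 nL, 24 h, 37 °C. Detection: luciferase reagent, luminescence at 12 min RT; decreased signal taken as cytotoxic.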
ClpP mod: qHTS Assay for Activators of ClpP | Potency, µM (doses to about 57.5 µM) | hit rate 1.9% among 340,000 | purified B. subtilis ClpP, FRET peptide cleavage, 20 min | ATP-dependent Clp protease proteolytic subunit (Bacillus subtilis (strain 168)), P80244; active = well fitted falling curve with a large enough effect; inconclusive = small, poorly fitted or top-dose-only effect; inactive = no such curve, though single readings can be large or run the other way; note: the source files actives as falling curves though it sought activators and does not explain the sign; nearly all actives have a fitted effect of over 65% in size
Target sequence (P80244 whole entry, looked up): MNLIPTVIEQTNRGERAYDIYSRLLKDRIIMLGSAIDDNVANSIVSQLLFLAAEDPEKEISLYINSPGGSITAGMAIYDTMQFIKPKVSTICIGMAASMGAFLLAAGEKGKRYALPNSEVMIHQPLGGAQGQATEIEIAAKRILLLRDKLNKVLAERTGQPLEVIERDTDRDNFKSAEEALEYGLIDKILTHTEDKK
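FRET quenching reversal measured ClpP activation: 10 microg/mL B. subtilis ClpP at pH 8 with the FRET-FV decapeptide, read at 430 nm after 320 nm excitation. The 20-min minus 0-min signal was scaled between DMSO/no-enzyme wells and ADEP (5.8 microM final).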
Large screens that a line does not name were inactive. Sampled rows, rich in hits. Any-hit rate of the full collection: about 2.9%. Unless noted, calls come from the whole dose curve; as a rule, active = well fitted curve in the direction sought with a large enough effect; inconclusive = small, poorly fitted or top-dose-only effect, or another doubt; inactive = no such curve, though single readings can be large; an effect the other way counts as inactive or inconclusive.

CCN(CC)Cc1cc(C(=O)O)c(C)o1	none (no result: ClpP mod)
CC(C)c1nnc(NC(=O)C2CCCN(C(=O)Nc3ccc(F)cc3)C2)s1 (configuration not stated)	none (no result: ClpP mod)
COc1ccccc1N1CCN(C2CCCN(C(=O)c3ccoc3)C2)CC1 (configuration not stated)	none (no result: ClpP mod)
CSc1ccc(CNc2cccc3ccccc23)cc1	ClpP mod 28µM
Cc1ccc(S(=O)(=O)CCC(=O)OCc2cc(=O)oc3cc(C)c(C)cc23)cc1	none (no result: GLP-1R inv ag, GLP1R ag, p53 reactivation, GLP1R cytotox, ClpP mod)
CC(C)CN(CC(C)C)C(=O)Nc1ccccc1F	GLP-1R inv ag 8.9µM (no result: ClpP mod)
O=C(CN1C(=O)CSc2ccc(S(=O)(=O)N3CCCCC3)cc21)NCc1ccccc1Cl	GLP-1R inv ag 2.51µM
CN1C(=S)SC(C)(C)C1N(O)C(=O)Nc1ccc(Cl)cc1 (configuration not stated)	GLP-1R inv ag inconclusive (no result: ClpP mod)
Cc1ccc2oc(-c3cccc(NC(=O)Cn4cnc5c(=O)n(C)c(=O)n(C)c54)c3)nc2c1	none (no result: GLP-1R inv ag, GLP1R ag, LDHA inh, GLP1R cytotox, ClpP mod)
O=C(CCC(=O)N1CCN(C2CCCCC2)CC1)Nc1nnc(C(F)(F)F)s1	ClpP mod 12.6µM
Cc1ccc(-c2ccc(=O)n(Cc3cc(C)ccc3C)n2)cc1	GLP-1R inv ag inconclusive
CCN(C(=O)c1cc2c(s1)-c1c(C)cccc1OC2)c1ccccc1F	GLP-1R inv ag inconclusive (no result: GLP1R ag, p53 reactivation)
CC1CN(c2ccc([N+](=O)[O-])c(NCCOc3ccccc3)c2)CC(C)N1 (configuration not stated)	GLP-1R inv ag inconclusive, GLP1R cytotox inconclusive (no result: ClpP mod)
Cc1ccc2[nH]c3c(=O)n(Cc4ccncc4)cnc3c2c1	ClpP mod 14µM
CCOc1ccc(-n2cc(-c3ccccc3)c3c(NCc4ccccc4)ncnc32)cc1	GLP-1R inv ag inconclusive (no result: GLP1R ag, p53 reactivation)
CCCOc1ccc2cc(-c3ccccn3)c(=O)oc2c1	GLP-1R inv ag 2.8µM (no result: ClpP mod)
COc1cccc(CN2CCN(CC(=O)Nc3ccccc3Cl)CC2)c1	GLP-1R inv ag inconclusive, ClpP mod 14µM
COc1ccccc1-n1c(-c2ccc(NS(C)(=O)=O)cc2)n[nH]c1=S	ClpP mod 28µM
O=C(NC(=S)Nc1cccc(Cl)c1N1CCCCC1)c1ccc2c(c1)OCCO2	GLP-1R inv ag inconclusive, p53 reactivation inconclusive
O=C(NC1CCCCC1)C(c1cccnc1)N(C(=O)CCl)c1ccc(F)cc1 (configuration not stated)	GLP-1R inv ag inconclusive, GLP1R cytotox inconclusive
Cc1ccc(-c2c(C#N)c(N)n(-c3ccc(Cl)cc3)c(=O)c2C#N)cc1	none (no result: p53 reactivation)
Clc1cccc(Cn2ncc3ccccc32)c1	GLP-1R inv ag inconclusive
Cc1ccccc1-n1nnnc1SCc1ncc(-c2ccccc2)o1	GLP-1R inv ag inconclusive, ClpP mod 31.6µM
O=C(O)CN1C(=O)/C(=C\c2cc(Br)ccc2OCc2ccc(F)cc2)SC1=S	GLP-1R inv ag inconclusive, LDHA inh -34, GLP1R cytotox inconclusive
Cc1cccc(Nc2nc(Nc3cccc(C)c3)nc(N3CCOCC3)n2)c1	GLP-1R inv ag 4.5µM, ClpP mod inconclusive (no result: GLP1R ag, p53 reactivation)
Cc1cc(C)c2cc(C#N)c(NCCCNC(=O)c3ccncc3)nc2c1	none (no result: p53 reactivation)
Cc1c(C(=O)N2CCOCC2)[nH]c2c1C(=O)CC(c1ccccc1Cl)C2 (configuration not stated)	GLP-1R inv ag inconclusive, GLP1R cytotox 5.6µM
Cc1noc(C)c1CSCC(=O)OCC(=O)N1CC(=O)Nc2ccccc21	none
c1ccc(-c2ccccc2OCCCCn2ccnc2)cc1	LDHA inh -37
CC(=O)Nc1cc(C(C)C)c(O)c(C(C)C)c1	none
COC(=O)C1=CN(CC2CCCO2)C=C(C(=O)OC)C1c1cccc(O)c1 (configuration not stated)	none (no result: ClpP mod)
COc1ccc(C(O)(CCC(C)C)C(CN2CCOCC2)c2ccccc2)cc1 (configuration not stated)	GLP-1R inv ag 10µM, GLP1R cytotox inconclusive
O=C(CSc1ccc(Cl)cc1)N1CCN(c2c(Cl)cccc2[N+](=O)[O-])CC1	GLP-1R inv ag 2.82µM
O=C(c1ccccc1)C(Nc1cccc([N+](=O)[O-])c1)c1ccccc1 (configuration not stated)	GLP-1R inv ag 7.9µM (no result: p53 reactivation, ClpP mod)
CCCCC(=O)NC(=S)Nc1cccc(NC(=O)c2ccco2)c1	ClpP mod 25µM
COC(=O)C1=CN(C(C)C)C=C(C(=O)OC)C1c1cc(Br)c(OC)c(OC)c1	ClpP mod 6.3µM
CCN(CC)C(=S)NC(=O)c1cccnc1	GLP1R cytotox inconclusive (no result: ClpP mod)
O=C(NCc1ccccc1)C(c1ccccc1)n1c(-c2ccncc2)nc2ccccc21 (configuration not stated)	none (no result: GLP1R ag, p53 reactivation)
CN(C)CC/C=C1/c2ccc(F)cc2Sc2ccc(Cl)cc21	GLP-1R inv ag inconclusive, GLP1R cytotox inconclusive (no result: p53 reactivation, ClpP mod)
O=c1c2[nH]c3ccccc3c2ncn1CCN1CCCCC1	ClpP mod 25µM
Cc1cc(NCCCN(C)C)n2nc(-c3cccs3)cc2n1	ClpP mod 28.2µM
C#CCOc1ccc(/C=N/NC(=O)c2cccnc2)cc1OCC	none
CC(=O)c1ccc(NC(=O)c2ccc(-c3nc(CSc4ccccc4)c(C)o3)cc2)cc1	none (no result: GLP1R ag, p53 reactivation)
CCOc1nc(C)cc(C)c1S(=O)(=O)c1cccc(C)c1	none (no result: GLP-1R inv ag, GLP1R ag, LDHA inh, GLP1R cytotox, ClpP mod)
O=C(Cc1cccs1)N(c1ccc(Br)cc1)C1C=CS(=O)(=O)C1 (configuration not stated)	none (no result: ClpP mod)
Cc1ccc(C2CC(c3ccc(Br)cc3)=NN2C(=O)CSC2=NN3CCCC(=O)N=C3S2)cc1 (configuration not stated)	GLP-1R inv ag 4.47µM
Cc1cc(C)nc(N2CCC(C(=O)NCc3ccco3)CC2)n1	ClpP mod 16µM
COc1cc2c(cc1OC)C1=NC(=O)CN1C(SCc1ccccc1)=N2	ClpP mod 22.4µM
C#CCOc1ccccc1CNc1ccccc1	GLP-1R inv ag inconclusive
CCC1CN(C(=O)NCc2cccc(OC)c2)c2cc(Cl)ccc2O1 (configuration not stated)	GLP-1R inv ag 11µM
OCc1cn(-c2ccccc2)nc1-c1ccco1	ClpP mod inconclusive
CCOc1ccc(N2C(=O)C3C(C2=O)C3(c2ccccc2)c2ccccc2)cc1 (configuration not stated)	GLP-1R inv ag inconclusive
Cc1cc(C)nc(-n2nc(C)cc2NC(=O)CN2CCC(C)CC2)n1	GLP-1R inv ag inconclusive, GLP1R cytotox 5µM
CCOC(=O)c1c(C)c(C#N)c2c3ccccc3ccn12	none
CCC(c1nnnn1Cc1ccc2c(c1)OCO2)N1CCN(c2ccc(OC)cc2)CC1 (configuration not stated)	GLP-1R inv ag inconclusive
O=C(Cc1ccc(F)cc1)NCCS(=O)(=O)N1CCN(c2cccc(Cl)c2)CC1	GLP-1R inv ag 10µM
COc1ccc(Br)cc1CN(C)CC(=O)Nc1cc(Cl)ccc1Cl	none
COc1ccc(C(=O)N2CCN(Cc3cn[nH]c3-c3ccc(OC)cc3F)CC2)cc1	none
O=C(Cn1ccc([N+](=O)[O-])n1)Nc1nccs1	none
CCN(CC)CCCn1c2c(c(SCC(=O)Nc3ccc(OC(F)(F)F)cc3)nc1=O)CCC2	GLP-1R inv ag 3.55µM, p53 reactivation inconclusive
Cc1ccc(CNC(=O)CN2C(=O)CCn3nc(-c4ccccc4)cc32)cc1	none (no result: GLP1R ag, p53 reactivation)
Cc1ccc(-n2c(=O)[nH]c3c(C(N)=O)nc(CC(C)C)nc32)cc1	ClpP mod 28µM
O=C(NCC1CCCO1)C(c1cccs1)N(Cc1ccccc1)C(=O)c1ccc(-c2ccccc2)[nH]1 (configuration not stated)	GLP-1R inv ag inconclusive

Compound activity from PubChem.
